Hits are enriched below; roughly 3.2% of the tested compounds scored in any of these assays.
Tb PYK inh – inhibitors of Trypanosoma brucei pyruvate kinase; Q57TT1; AID 624173; Potency, µM (titrated, usually from 76.8 µM), without a hit: at the highest dose activity, negative = inhibition, most hits filed as inhibitors; 410,000 compounds, 0.12% hits; TbPYK enzyme, Kinase-Glo Plus ATP luminescence, 45 min; further: nearly all actives have a fitted effect of over 50% in size
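Luminescent Kinase-Glo Plus end-point after 45 min room-temperature reaction of T. brucei pyruvate kinase started with 130 uM ADP (final). Buffer TEA 50 mM pH 7.2 with KCl, MgCl2, BSA, Tween-20; titration-based qHTS with fitted concentration-effect curves.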
LmPK inh – LmPK (Leishmania mexicana) enzyme inhibition; purified LmPK, Kinase-Glo ATP luminescence, 1 h; Potency, µM (highest dose often 57.5 µM), for the others: at the highest dose activity change, negative = inhibition, actives largely listed as inhibitors; 290,000 compounds, 0.37% hits; AID 1721
Target sequence (Q27686 whole entry, looked up): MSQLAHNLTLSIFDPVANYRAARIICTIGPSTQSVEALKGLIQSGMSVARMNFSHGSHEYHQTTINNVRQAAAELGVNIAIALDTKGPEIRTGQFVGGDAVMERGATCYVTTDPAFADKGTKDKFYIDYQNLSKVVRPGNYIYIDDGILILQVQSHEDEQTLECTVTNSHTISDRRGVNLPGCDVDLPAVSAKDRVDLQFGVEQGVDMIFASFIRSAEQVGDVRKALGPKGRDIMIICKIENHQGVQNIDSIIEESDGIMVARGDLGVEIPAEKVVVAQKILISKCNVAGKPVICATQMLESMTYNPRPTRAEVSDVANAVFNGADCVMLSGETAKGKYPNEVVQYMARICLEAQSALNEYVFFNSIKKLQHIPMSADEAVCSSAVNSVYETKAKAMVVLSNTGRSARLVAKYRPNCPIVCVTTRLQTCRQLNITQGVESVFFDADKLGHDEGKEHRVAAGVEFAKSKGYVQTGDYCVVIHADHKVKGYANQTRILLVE
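Screened at intermediate enzyme activity to detect both inhibitors and activators: LmPK at 0.1 nM, with a 0.5 nM enzyme column as activation reference. PEP 0.5 mM, ADP 0.1 mM; ATP detected by luminescence after 1 h.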
RE007 growth inh – less growth of the S. pombe RE007 Vpr strain; S. pombe RE007 Vpr strain, BacTiter-Glo ATP luminescence, 24 h; Potency, µM (series often up to 92.2 µM), without a hit: top-dose activity change, negative = less growth, most hits filed as inhibitors; AID 651644; 360,000 compounds, 0.21% hits; active means well fitted falling curve with a large enough effect; inconclusive means small, poorly fitted or top-dose-only effect; inactive means no such curve, though single readings can be large or run the other way; further: nearly all actives have a fitted effect of over 50% in size
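Fission yeast strain RE007, carrying one chromosomally integrated HIV-1 vpr copy, was seeded at OD 0.01 in PMG+AL medium with 23 nL pinned compound. After 24 h at 30 °C and 99% humidity, viability was read by BacTiter-Glo luminescence.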
Sm TGR block – blocks Schistosoma mansoni thioredoxin glutathione reductase; Q962Y6; purified TGR, DTNB reduction, TNB absorbance 405 nm; Potency, µM (series often up to 114 µM), for inactives: at the highest dose activity change, negative = inhibition, actives largely listed as inhibitors; 360,000 compounds, 3% hits; further: nearly all actives have a fitted effect of over 60% in size
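First, TGR (20 nM dispensed) and NADPH were mixed with compound. Second, a 15 min room-temperature incubation followed. Third, further NADPH and then DTNB were added to start the reaction. Finally, TNB absorbance was monitored kinetically.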
AMA1-RON2 inh – disrupts binding of P. falciparum AMA1 to RON2. AlphaScreen AMA1-biotinylated RON2 peptide binding. Potency, µM (top dose mostly 58.2 µM), without a hit: top-dose activity change, negative = inhibition, actives largely listed as inhibitors. 360,000 compounds, 0.2% hits. AID 720542;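 further: 0% = vehicle wells and -100% = peptide control; nearly all actives have a fitted effect of over 45% in size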
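AMA1 (3D7) with his tag at 25 nM final met compounds first, then biotinylated RON2 peptide at 25 nM; detection used donor plus acceptor beads, 10 µg/mL apiece, read by AlphaScreen after 30 min at room temperature.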
Numbers without * were called inactive; ? = inconclusive; . = no result given; [ ] = another dose, or the depositor's remark. Unless noted, the call rests on the fitted dose curve; in most records, active means well fitted curve in the direction sought with a large enough effect; inconclusive means small, poorly fitted or top-dose-only effect, or another doubt; inactive means no such curve, though single readings can be large; an effect the other way counts as inactive or inconclusive. Unless noted, on the % scale 0 is the no-effect control and ±100 the full control effect; potency means the concentration at half of the fitted maximal effect.

SMILES	Tb PYK inh	LmPK inh	RE007 growth inh	Sm TGR block	AMA1-RON2 inh
CC1=C(C(N)=O)C(c2ccc(C)o2)C(C(N)=O)=C(C)N1	-10%	-4%	36%	45µM*	45%
O=C(CSc1ccccc1Cl)c1ccco1	-15%	-13%	?	45µM*	0%
CCC(C(=O)N1CCN(c2cc(Cl)ccc2C)CC1)n1nc(C)n2c(cc3occc32)c1=O (stereo not drawn)	-5%	.	.	-1%	.
O=C(CCl)NC1CCCc2ccccc21 (stereo not drawn)	-1%	-3%	-5%	25µM*	-8%
Cc1cc(C)c2nc(N3CCCN(C(=O)c4ccco4)CC3)c(C#N)cc2c1	.	2%	0%[3.69 µM]	2µM*	6%
COc1ccccc1CN(CC(=O)NCc1ccco1)C(=O)CNS(=O)(=O)c1ccc(C)cc1	-8%	8%	48%	28µM*	-2%
Cc1ccc(NC2=C(Cl)C(=O)OC2NC(=O)c2ccccc2)cc1 (stereo not drawn)	2%	7%	-8%	-8%	-10%
Cn1nnnc1SCC(=O)c1cccs1	-7%	-4%	-15%	40µM*	3%
C/C(CCc1oc2c(Br)cc(Br)cc2c1-c1ccc(C)o1)=N\O	-17%	-12%	-15%	16µM*	3.8µM*
N#CC(=C1C=C(Br)C(=NO)C=C1Cl)c1cccc2ccccc12	-2%	.	-18%	.	14µM*
C[C@@H](C(=O)O)c1ccc(C2CCCCC2)c2ccccc12	2%	.	.	.	.
Cc1ccccc1-c1nc(CS(=O)(=O)CC(=O)NCCCN2CCCC2=O)c(C)o1	-14%	2%	20%	20µM*	12%
CCc1ccc(CNC(=O)c2ccc(CS(=O)(=O)Cc3cccc(C)c3)o2)cc1	-12%	.	.	8%	.
CCOC(=O)c1c(C)oc2nc(C)nc(NCCCN3CCN(c4cccc(C)c4)C(C)C3)c12 (stereo not drawn)	0%	.	.	-6%	.
O=C(O)c1ccccc1NS(=O)(=O)c1cccc(-n2sc3ccccc3c2=O)c1	5µM*	-19%	1%	?	-16%
CC(=O)Nc1ccc2nc(NC(=O)c3cccs3)sc2c1	-11%	?	-23%	6%	-2%
COc1cc2c(cc1OC)CN(CCOc1ccc(Br)cc1)CC2	2%	5%	-14%	0%	-13%
COc1ccc(OC)c(NC(=O)c2oc3ccccc3c2NC(=O)C2CC2)c1	4%	3%	18%	-12%	14%
O=C(NC(=S)Nc1ccc(Br)cn1)c1cccnc1	2%	3%	-4%	14%	18%
Cc1cccc(-c2nc(S(=O)(=O)c3ccc(Cl)cc3)c(N3CCCCCC3)o2)c1	-9%	.	.	5%	.
Cc1oc(-c2cc(F)ccc2F)nc1CN1CCN(C)C(=O)[C@@H]1C	1%	5%	-10%	-23%	35%
CC(=O)Nc1ccc(NS(=O)(=O)c2ccc(CN3C(=O)c4cccnc4C3=O)cc2)cc1	-1%	-2%	-20%	0%	12%
[O-]/C(=C(\C(=S)NCc1ccco1)[n+]1ccccc1)c1ccccc1Br	-18%	-2%	-11%	25µM*	-27%
Cc1ccc(/C=C/C(=O)Nc2cc(=O)n(C)c(=O)n2C)o1	?	1%	-4%	7.9µM*	1%
CCOc1cccc(C(=O)NC(=S)Nc2cccc(NC(=O)c3ccccc3Cl)c2)c1	-2%	2%	-3%	-23%	9%
SMILES	Tb PYK inh	LmPK inh	RE007 growth inh	Sm TGR block	AMA1-RON2 inh
CCNC(=S)Nc1cc(OCC)c(NC(=O)c2ccco2)cc1OCC	21%	0%	7%	2%	-3%
CC(/C=C/c1ccc(C)o1)=C\C(=O)O	-17%	6%	-19%	7.9µM*	17%
CCOC(=O)C1=C(CS(=O)(=O)c2ccccc2)NC(=O)NC1c1ccccc1OCC (stereo not drawn)	1%	3%	-2%	25µM*	0%
Cn1ccc2c(N3CCCCC3)cc3c(c21)C1CCC3C1 (stereo not drawn)	-5%	.	-27%	.	16µM*
CCOC(=O)c1cc2sccc2n1CC(=O)N1CCCc2ccccc21	3%	3%	3%	-21%	-9%
CC(C)(C)c1ccc(C[C@H](C(=O)O)N2C(=O)c3ccc(C(=O)O)cc3C2=O)cc1	.	.	.	-3%	.
Cc1nn(-c2ccccn2)c2nc(-c3cccs3)cc(C(=O)NCc3ccco3)c12	-4%	4%	21%	-25%	55%
CC(C)CCn1c(O)c(N=Nc2ccccn2)c2ccccc21	-3%	-6%	-3%	-1%	7%
O=C(COC(=O)c1cc(S(=O)(=O)N2CCc3ccccc3C2)ccc1Cl)NCc1ccco1	?	6%	11%	18µM*	12%
C#CCNC(=O)C1=C[C@H](c2ccccc2)C[C@H](OCCCCO)O1	0%	5%	1%	14µM*	3%
Cc1ccsc1/C=N/N=C/c1sccc1C	-24%	-24%	-12%	1%	-9%
CC(=O)N(Cc1ccc2c(c1)OCO2)C1CC(=O)N(CCc2ccccc2)C1=O (stereo not drawn)	-5%	5%	-7%	22µM*	-3%
COc1ccccc1NC(=O)c1c(NCc2ccc(C)o2)sc2c1CCC(C)C2 (stereo not drawn)	-30%	.	.	32µM*	.
CN1C(=O)C2CCCCN2c2ccc(C(=O)NCc3ccccc3Br)cc21 (stereo not drawn)	-5%	.	.	1%	.
CC[n+]1c(C)n(C)c2cc(S(=O)(=O)N(C)C)ccc21	1%	1%	6%	50µM*	1%
CCN1C(=NCc2ccccc2)N[C@@H](c2ccccc2)[C@H](C(=O)OC)[C@H]1C	-15%	-10%	-2%	8%	0%
Cc1cc2c(n1-c1ccc(C(=O)NCC(C)c3ccccc3)cc1)CCCC2 (stereo not drawn)	0%	.	.	?	.
COCCNc1cc(C)nc2cc(-c3ccc(C)cc3)nn12	0%	1%	?	6%	5%
CCCCC1=CC2=CC(=O)C(C)(OC(=O)CC)C(=O)C2=CN1CCCN(CC)CC (stereo not drawn)	.	-1%[11.5 µM]	.	.	.
Cc1ccc2cc(C)c(Sc3nnnn3-c3ccccc3)nc2c1	1%	2%	18%	-7%	-8%
CCc1cc(=O)oc2cc(C)c(CN3CCCC(C)C3)c(O)c12 (stereo not drawn)	-9%	-3%	-9%	?	19µM*
CC(=O)c1cccc(NC(=O)CCc2nc3cccnc3n2Cc2cccs2)c1	1%	.	.	-7%	.
S=c1[nH]nc(CCSCc2ccccc2)n1-c1ccccc1	5.6µM*	-7%	7%	-5%	69%
C=CCN(C(=O)CCS(=O)(=O)c1cccc2nsnc12)c1ccccc1	-9%	-6%	-5%	25µM*	8%
S=c1[nH]c(-c2ccccc2)cn1/N=C/c1ccncc1	?	4.5µM*	3%	4%	63%
CCOc1ccc(C2c3c(oc4ccccc4c3=O)C(=O)N2CCCN2CCOCC2)cc1 (stereo not drawn)	-16%	-1%	-13%	35µM*	6%
C=CCC1(O)CCC2C3CCC4=CC(=O)CCC4=C3C=CC21C (stereo not drawn)	-16%	.	.	.	.
CCOc1ccc(NC(=O)N(Cc2cn(CC)c3ccccc23)C2CCCCCC2)cc1	4%	.	.	1%	.
